hcGAS inh: inhibitors of human cGAS; Q8N884; recombinant h-cGAS, ATP depletion, Kinase-Glo luminescence; inhibition, % at 12.5 µM; hit rate 0.081% among 290,000; AID 1259398;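 further: 0% = vehicle reaction and 100% = reaction without DNA for no activity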
NPYLR7 ag: mosquito NPYLR7 agonism; HEK293T NPYLR7/Galpha15, GCaMP6s calcium fluorescence; activation, % at 10 µM; hit rate 0.15% among 270,000; AID 1259423; in the data active means activation above about 40%;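 further: 0% = vehicle and 100% = reference agonist at the receptor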
mcGAS lum: mouse cGAS inhibition by luminescence; Q8C6L5; recombinant cGAS, Kinase-Glo ATP depletion luminescence; inhibition, % at 12.5 µM; hit rate 0.15% among 160,000;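 further: 0% = negative control wells and 100% = reference inhibitor with no enzyme activity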
Target sequence (Q8C6L5 whole entry, looked up): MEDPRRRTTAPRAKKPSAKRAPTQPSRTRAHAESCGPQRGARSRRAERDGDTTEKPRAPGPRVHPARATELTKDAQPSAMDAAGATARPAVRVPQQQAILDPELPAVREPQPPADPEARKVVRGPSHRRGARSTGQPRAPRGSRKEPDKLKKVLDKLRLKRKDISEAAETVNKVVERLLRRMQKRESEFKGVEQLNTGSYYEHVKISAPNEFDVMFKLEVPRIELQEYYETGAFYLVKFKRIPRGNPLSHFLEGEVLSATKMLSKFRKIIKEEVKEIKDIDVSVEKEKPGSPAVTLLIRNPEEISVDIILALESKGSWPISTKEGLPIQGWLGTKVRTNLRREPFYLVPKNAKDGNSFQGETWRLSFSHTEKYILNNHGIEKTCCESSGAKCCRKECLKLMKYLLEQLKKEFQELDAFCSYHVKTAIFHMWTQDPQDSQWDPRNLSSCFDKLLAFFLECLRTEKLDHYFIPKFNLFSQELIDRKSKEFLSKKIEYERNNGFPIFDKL
* marks the source's active call; other numbers are inactive results; · = not tested or not shown; + = active, no number; ! = a repeat was not active. This is a sample that favours compounds with a hit; in the whole collection about 0.3% have one here. Unless noted, no stated cut-off is given here; in the data, active means inhibition above about 40%; inactive means the rest.

SMILES	hcGAS inh	NPYLR7 ag	mcGAS lum
Cn1nnc2cc(C(=O)NCc3ccccc3-n3ccnc3)ccc21	-6.1	10.6	·
N#C/C(=C\c1ccc(O)c(O)c1)C(=O)Nc1ccccc1	17.2	146.7*	3.0
CN1CCC(=C2c3ccccc3Sc3ccccc32)CC1	-3.4	53.5*!	-5.4
O=C(CCl)c1ccc(NC(=O)c2ccco2)cc1	-5.6	10.5	78.1*
O=c1c2c3c(sc2[nH]c(=S)n1CC1CCCO1)CCCC3 (stereo unspecified)	-0.5	-1.2	6.9
COc1ccc(C(=O)Oc2ccc3oc4c(c3c2)CCCC4)cc1OC	-2.0	-5.1	·
COc1cccc2c1C(=O)c1c(O)c3c(c(O)c1C2=O)C[C@@](O)(C(=O)CO)C[C@@H]3O[C@H]1C[C@H](N)[C@@H](O)[C@H](C)O1	47.7*	-3.4	·
COC(=O)C(C)Sc1nc2sc3c(c2c(=O)n1Cc1ccccc1)CCC3 (stereo unspecified)	10.4	-6.5	·
N#CC1C(=N)Oc2cc(O)ccc2C1c1ccc(Cl)cc1Cl (stereo unspecified)	-4.6	96.0*	·
CN1C(=S)N(CCCN2CCOCC2)C(=O)/C1=C\c1ccc2c(c1)OCO2	-5.7	17.4	-6.9
CNC(=O)CN(C(=O)NC1CCCCC1)[C@H]1[C@H](O)[C@@H]2O[C@H]1c1ccccc12	1.0	3.7	-2.2
NC(=O)C1CCN(C(=O)CCN(CCc2ccccc2)C(=O)c2cnccn2)CC1	+	6.4	·
COC(=O)c1ccc(/C=C2/SC(=S)N(C(C(=O)O)C(C)C)C2=O)cc1 (stereo unspecified)	-2.5	-1.9	-6.7
CSCCC(C(=O)O)N1C(=O)/C(=C/c2ccc(C)cc2)SC1=S (stereo unspecified)	-0.8	-5.5	29.4
O=C1CC(c2ccccc2)N(CC(=O)NC2CCCCCC2)CCN1 (stereo unspecified)	-7.7	-4.7	·
Cc1cc(C)c(C)c(OCCCNC(=O)N2CCN(S(=O)(=O)c3ccccc3[N+](=O)[O-])CC2)c1	-7.0	17.4	-5.2
O=C(Nc1ccc(Cl)cn1)c1[nH]ncc1[N+](=O)[O-]	60.5*	0.9	·
CCOC(=O)C1=C(C)NC(=O)NC1c1ccccc1O (stereo unspecified)	0.8	-9.7	0.0
COc1cc(/C=C2\SC(=S)N(C(C)C(=O)O)C2=O)ccc1O (stereo unspecified)	-9.9	81.8*	-0.6
COc1ccc(C(=O)C=Cc2cccc(O)c2)cc1F	0.6	-1.7	22.7
COc1cc(C=C(C#N)S(=O)(=O)c2cc(Br)ccc2Br)ccc1O	-1.9	169.9*	·
CC(C)(C)/[N+]([O-])=C/c1ccc(S(=O)(=O)O)cc1S(=O)(=O)O	-3.2	-9.7	·
Cc1[nH]n2c(=O)c(C#N)c(-c3ccccc3)nc2c1-c1ccccc1	53.7*	-5.3	·
COCCNC(=O)C1CCCN(C2CCN(C(=O)c3cccs3)CC2)C1 (stereo unspecified)	-5.7	8.7	·
CCc1ccc(CN(C)C(=O)c2nc3c(C)cccn3c2F)nc1	-6.4	-0.4	-12.4
SMILES	hcGAS inh	NPYLR7 ag	mcGAS lum
COC(=O)C(C)Sc1nc2sc3c(c2c(=O)n1C)CCC3 (stereo unspecified)	-0.1	51.1*	·
CCN1C(=Cc2cc(C)[n+](C3CCCCC3)c(C)c2)Sc2ccccc21	0.9	265.9*	·
CCOC(=O)CN(C(=O)COc1ccccc1)[C@H]1[C@H](O)[C@@H]2O[C@H]1c1ccccc12	-3.4	5.0	-6.4
O=C(c1cnn2c1NC(c1ccc(Br)cc1)CC2C(F)(F)F)N1CCCCC1 (stereo unspecified)	-3.6	9.0	-5.4
COc1cccc(C(=O)Nc2nn(C)c3c2CC(C)C(=O)N3)c1OC (stereo unspecified)	-7.8	-17.6	-10.1
COc1ccc(-c2cc3ccc4c(c3oc2=O)CN(Cc2cccnc2)CO4)c(OC)c1	1.0	-3.3	-0.1
Cc1nc(=O)c(-c2ccccc2)c(C)n1-c1ccccc1	-3.7	-11.6	·
N#CC(=Cc1ccc(C#N)cc1)c1nnc2n1CCCCC2	-4.2	-5.8	43.8*
CCN1CCN(Cc2c(O)ccc3c2O/C(=C\c2cc4cc(Br)ccc4o2)C3=O)CC1	-7.3	79.0*	-2.9
CC(C)Oc1c(-c2ccco2)c(=O)c1=O	65.8*	-6.3	·
Cc1cc(O)c(CN2CCN(CCO)CC2)c2c1C(=O)/C(=C/c1cccs1)O2	-3.9	27.9	-7.2
CC(=O)O[C@@H]1CC[C@@]2(C)C(CC[C@]3(C)C2CC=C2C4CC(C)(C)CC[C@]4(C(=O)O)CC[C@]23C)C1(C)C (stereo partly specified)	-4.5	·	-4.3
Cc1nc(=O)c(-c2ccccc2)c(C)n1-c1ccccc1O	-3.4	80.2*	-5.5
CC(C)(Oc1ccc2c(c1)CCC2)C(=O)N1CCN2C(=O)CNC(=O)C2C1 (stereo unspecified)	-6.2	1.5	-19.5
CCc1nc(CC(=O)NCC(C)(C)c2ccccc2OC)cs1	-13.9	1.9	·
Cc1ccc(S(=O)(=O)N(C)c2ccc(C(N)=O)cc2)cc1	0.7	1.2	3.3
CNC(=O)[C@H]1CN(C(=O)Nc2ccc3c(c2)OCO3)[C@]2(C)C(=O)N(CCOC)c3ccccc3[C@H]12	-3.6	13.9	-3.5
O=c1c2ccc(-c3cccnc3)nc2[nH]n1-c1ccccc1	-4.2	-2.1	·
O=[N+]([O-])c1ccc(OC2=NS(=O)(=O)c3cc([N+](=O)[O-])ccc32)cc1	-8.2	8.8	-5.3
CCCCCN(C(=O)CCCCl)c1c(N)n(CCCC)c(=O)[nH]c1=O	-6.5	-5.1	-8.3
O=C1/C(=C/c2ccc(-c3cccc(Cl)c3)o2)NC(=S)N1c1ccccc1	-2.9	4.3	-0.4
Oc1cccc(-c2nc3c(Nc4ccccc4)nccc3[nH]2)c1	0.3	-3.7	-5.3
CC(C)N1C(=O)SC(=Cc2ccc(N3CCCCC3)o2)C1=O	-6.2	10.5	-5.7
COc1ccc(-c2nnc(-c3cc4c(ccc5ccccc54)oc3=O)o2)cc1	2.8	-3.7	-1.0
CCC1CN(C(=O)c2cc(C(C)C)no2)CCC(=O)N1Cc1ccccc1 (stereo unspecified)	-3.6	1.7	-0.1
SMILES	hcGAS inh	NPYLR7 ag	mcGAS lum
CCc1ccc(N2CCC(NS(=O)(=O)N(CC)CC)CC2)cc1	18.9	-0.3	11.2
Cc1cc(=O)[nH]c2n[nH]c(=S)n12	28.0	-3.8	·
CCCCCn1c(=O)c2c(nc3n2CCN3c2cc(C)cc(C)c2)n(C)c1=O	-1.6	139.6*	·
CN(C(=O)CCl)c1nnc(C23CC4CC(CC(C4)C2)C3)s1	-1.4	0.1	60.3*
O=C1NC(=S)SC1=Cc1ccc(C(=O)O)cc1	33.1	13.4	64.7*
Cc1ccc(OCCNC(=O)N2CCN(S(=O)(=O)c3ccccc3Cl)CC2)c(C)c1	-10.9	46.1*	-8.3
CCc1ccc(S(=O)(=O)NCC(c2ccc3c(c2)CCN3C)N2CCN(C)CC2)s1 (stereo unspecified)	-2.7	3.3	-6.6
O=C(NCc1ccccn1)c1cc2c(ccc3ccccc32)oc1=O	-6.0	11.1	·
CO[C@@]1(NC(=O)C2SC(=C(C(N)=O)C(=O)O)S2)C(=O)N2C(C(=O)O)=C(CSc3nnnn3C)CS[C@@H]21 (stereo partly specified)	-1.2	-3.6	·

High-throughput results (PubChem)
